Test results published in the supplement of paper PMC10646978.
± gives the standard deviation.

What was measured:
Conditions in all cases: modulator concentration 10 µM
[1] = tested on: RAW-Dual (murine macrophage reporter line); test: NF-kB reporter (SEAP) activity fold change vs agonist alone; higher = enhanced NF-kB activity
Summary of the method: (§1)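 Compound reached 10 μM final in each well by pin transfer, onto RAW-Dual murine macrophage reporter cells seeded at 50 000 per well in 384-well plates. After 1 hour at 37 °C, the cells were stimulated overnight with a PRR agonist. SEAP in the supernatant was read with QUANTI-Blue at 620 nm absorbance for NF-κB, and Lucia luciferase was read with QUANTI-Luc luminescence for IRF. Each signal was turned into fold change against the mean agonist-only control on the same plate, and two replicate plates were averaged with propagated errors.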

[2] = tested on: RAW-Dual (murine macrophage reporter line); test: IRF reporter (Lucia luciferase) activity fold change vs agonist alone; higher = enhanced IRF activity
Summary of the method: as §1

[3] = tested on: RAW-Dual (murine macrophage reporter line); test: viability score (confluency relative to resting cells, overnight) (fraction); higher = more viable, active = viable (0.7 or more)
Summary of the method: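 Two confluency masks, generated with IncuCyte software over all imaged wells, were applied to IncuCyte images of RAW-Dual macrophages. The cells, in 384-well plates, had been exposed overnight to 10 μM final compound. The viability score is confluency as a fraction of resting cells, and a compound met the cutoff only with both masks above 70% of resting cells.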

[4] = agonist: CpG ODN 1826 0.5 ug/mL

Row | SMILES | NF-kB reporter [1, 4] | NF-kB reporter ([1]; agonist: LPS 0.1 ug/mL) | NF-kB reporter ([1]; agonist: MPLA […]) | IRF reporter ([2]; agonist: 3'3'-cGAMP 10 ug/mL) | IRF reporter ([2]; agonist: LPS 0.1 ug/mL) | IRF reporter ([2]; agonist: MPLA […]) | viability score [3]
1 | Cc1ccc(CN2CCN(N=Cc3c4ccccc4cc4ccccc34)CC2)cc1 | 0.75 ± 0.071 | 0.881 ± 0.044 | 1.12 ± 0.1 | 0.855 ± 0.048 | 1.37 ± 0.08 | 1.25 ± 0.13 | 0.998 (active)
2 | Cc1ccc(C2C=C(c3ccccc3)Nc3ncnn32)cc1 (stereo not given) | 0.956 ± 0.089 | 1.07 ± 0.12 | 0.893 ± 0.064 | 1.1 ± 0.056 | 1.13 ± 0.11 | 1.23 ± 0.35 | 0.982 (active)
3 | Cc1ccc(S(=O)(=O)n2nnc3ccccc32)cc1C | 1.07 ± 0.11 | 1.04 ± 0.092 | 0.991 ± 0.034 | 0.928 ± 0.059 | 0.982 ± 0.14 | 1 ± 0.23 | 1 (active)
4 | CCOc1ccc2oc(-c3ccccc3)c(C(=O)N3CCN(C)CC3)c2c1 | 1.03 ± 0.052 | 1.09 ± 0.087 | 1.03 ± 0.05 | 1.05 ± 0.053 | 1.15 ± 0.13 | 1.26 ± 0.31 | 0.966 (active)
5 | Cc1cn2nc(C(=O)Nc3ccccc3N3CCN(C)CC3)cc2c(=O)[nH]1 | 0.685 ± 0.035 | 1.08 ± 0.11 | 0.864 ± 0.047 | 1.02 ± 0.052 | 1.26 ± 0.076 | 1.09 ± 0.098 | 0.941 (active)
6 | O=C(NC1CCC(F)(F)CC1)c1cc(Br)cs1 | 1.13 ± 0.064 | 0.996 ± 0.075 | 0.984 ± 0.04 | 0.833 ± 0.051 | 1.04 ± 0.052 | 1.03 ± 0.15 | 0.999 (active)
7 | Cc1ncc(CC(=O)N2CCC(c3ccccc3Cl)S(=O)(=O)CC2)s1 (stereo not given) | 0.884 ± 0.07 | 0.974 ± 0.12 | 0.972 ± 0.032 | 1.11 ± 0.092 | 0.981 ± 0.076 | 0.944 ± 0.24 | 1 (active)
8 | CN(C)CCC=C1c2ccccc2Sc2ccc(Cl)cc21.Cl | 0.333 ± 0.095 | 0.862 ± 0.052 | 1.12 ± 0.13 | 0.412 ± 0.046 | 1.39 ± 0.18 | 1.69 ± 0.16 | 0.547 (inactive)
9 | CCCCC1(C)OC(=O)C(=Cc2ccc(OC)c([N+](=O)[O-])c2)C(=O)O1 (stereo not given) | 0.994 ± 0.17 | 1.07 ± 0.11 | 0.951 ± 0.086 | 0.966 ± 0.038 | 1.16 ± 0.13 | 1.25 ± 0.15 | 1 (active)
10 | O=[N+]([O-])c1ccc(CSc2nc3cccnc3[nH]2)cc1 | 1.17 ± 0.19 | 0.949 ± 0.12 | 0.905 ± 0.077 | 0.935 ± 0.028 | 1.16 ± 0.12 | 1.22 ± 0.2 | 1.01 (active)
11 | CCC(Oc1ccccc1)C(=O)Nc1cc([N+](=O)[O-])ccc1C (stereo not given) | 0.91 ± 0.059 | 0.865 ± 0.073 | 0.987 ± 0.036 | 0.902 ± 0.042 | 0.997 ± 0.11 | 0.973 ± 0.14 | 1 (active)
12 | CC(C)CN(C[C@@H](O)[C@H](Cc1ccccc1)NC(=O)O[C@H]1CO[C@H]2OCC[C@H]21)S(=O)(=O)c1ccc(N)cc1.CCO | 1.7 ± 0.13 | 1.11 ± 0.063 | 1.7 ± 0.042 | 0.998 ± 0.056 | 0.982 ± 0.12 | 1 ± 0.081 | 0.996 (active)
13 | Cl.O=C1Cc2cc(CCN3CCN(c4nsc5ccccc45)CC3)c(Cl)cc2N1 | 0.0947 ± 0.013 | 1.06 ± 0.24 | 0.85 ± 0.059 | 0.646 ± 0.027 | 1.24 ± 0.24 | 1.01 ± 0.076 | 0.983 (active)
14 | C=CCNc1oc(Cc2cccc3ccccc23)nc1C#N | 0.818 ± 0.039 | 1.04 ± 0.091 | 1.13 ± 0.062 | 0.731 ± 0.036 | 1.16 ± 0.25 | 1.28 ± 0.4 | 0.952 (active)
15 | O=C1CCCc2nn(-c3ccccc3)nc21 | 1.02 ± 0.086 | 1.05 ± 0.14 | 1.09 ± 0.12 | 1 ± 0.049 | 1.17 ± 0.14 | 1.21 ± 0.19 | 1.03 (active)
16 | COc1cc(O)c(C(=O)Nc2nc(C(=O)NCCN(C(C)C)C(C)C)cs2)cc1OC.Cl.O.O.O | 1.01 ± 0.098 | 0.966 ± 0.13 | 0.968 ± 0.022 | 0.96 ± 0.064 | 1 ± 0.11 | 1.05 ± 0.18 | 0.997 (active)
17 | C#CCN(C)Cc1ccccc1.Cl | 0.99 ± 0.11 | 0.895 ± 0.059 | 0.98 ± 0.021 | 0.967 ± 0.075 | 1.01 ± 0.11 | 0.833 ± 0.2 | 0.999 (active)
18 | O=C(NC1CCOCC1)N1CCOC(c2cc(Cl)cc(Cl)c2)C1 (stereo not given) | 0.83 ± 0.036 | 1.05 ± 0.083 | 1.09 ± 0.06 | 0.971 ± 0.045 | 1.35 ± 0.27 | 1.54 ± 0.52 | 0.968 (active)
19 | CCN(Cc1ccncc1)C(=O)C(CO)c1ccccc1 (stereo not given) | 0.998 ± 0.087 | 0.997 ± 0.11 | 1.04 ± 0.071 | 0.972 ± 0.076 | 0.954 ± 0.058 | 0.932 ± 0.08 | 1 (active)
20 | COc1cc2c(cc1OC)C(=O)NC1(CCCC1)C2 | 1.24 ± 0.095 | 0.958 ± 0.073 | 0.959 ± 0.092 | 0.819 ± 0.05 | 0.872 ± 0.11 | 0.911 ± 0.17 | 1.02 (active)
21 | COc1cc(NC(=O)COc2ccc(C(C)C)c(C)c2)c(OC)cc1Cl | 0.818 ± 0.038 | 1.04 ± 0.1 | 1.71 ± 0.75 | 1.01 ± 0.047 | 1.25 ± 0.19 | 1.28 ± 0.39 | 0.96 (active)
22 | O=C(O)CCCCCN1C(=O)c2cccc3cccc(c23)C1=O | 0.97 ± 0.055 | 1.05 ± 0.094 | 0.948 ± 0.06 | 0.989 ± 0.05 | 1.35 ± 0.092 | 1.11 ± 0.1 | 1.01 (active)
23 | C#CCC(Cc1cnc2nc(N)nc(N)c2n1)c1ccc(C(=O)N[C@@H](CCC(=O)O)C(=O)O)cc1 (stereo not given in full) | 0.605 ± 0.045 | 0.856 ± 0.14 | 0.778 ± 0.038 | 0.774 ± 0.18 | 0.955 ± 0.032 | 0.911 ± 0.083 | 0.667 (inactive)
24 | O=C(Nc1ccc(Cl)cc1)C(Sc1ccccc1)c1ccccc1 (stereo not given) | 0.994 ± 0.11 | 1.02 ± 0.1 | 0.926 ± 0.065 | 0.989 ± 0.037 | 1.38 ± 0.26 | 1 ± 0.081 | 1.02 (active)
25 | CC(C)NCC(O)COc1cccc2ccccc12.Cl (stereo not given) | 0.858 ± 0.12 | 1.05 ± 0.13 | 1.03 ± 0.06 | 0.66 ± 0.051 | 1.21 ± 0.22 | 1.12 ± 0.29 | 0.984 (active)
